Assay results: PubChem BioAssay AID1347076 (National Center for Advancing Translational Sciences (NCATS), 2019)
Among all 400,000 compounds or so, about 13,000 (3.2%) were called active. Inconclusive results (about 18%) are left out. This is one part of a sample in which actives are shown more often than they occur. The call rests on the fitted dose curve; in most records, active means well fitted cell-killing curve with a large enough effect; inconclusive means small, poorly fitted or top-dose-only effect, or effect the other way; inactive means flat fitted curve, though single readings scatter.
On the % scale 0 is the no-effect control and ±100 the full control effect; potency means the concentration at half of the fitted maximal effect.

Assay: qHTS assay for MDR1-selective chemotherapeutics: Primary screen using the drug-selected MDR subline cells KB-V1; further: nearly all actives have a fitted effect of over 60% in size
Conditions: KB-V1 MDR cells viability, CellTiter-Glo, 72 h; series mostly up to 46.1 µM; activity change, negative = cytotoxicity: at the top concentration
Summary of the method: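 Cells of the MDR subline KB-V1 are plated, dosed with compound at multiple concentrations, and incubated 72 h at 37 degrees C; CellTiter-Glo is then added and luminescence read after 10 min.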
In the case of `Nc1cccc(CCc2nc3ccccc3[nH]2)c1`, the “activity change, negative = cytotoxicity” value is reported as -4.21% (inactive). For `N#CCCC(C#N)(c1cccnc1)N1CCOCC1` (stereo not drawn), the “activity change, negative = cytotoxicity” value was 26.1% (inactive). For `CCOc1ccc(CCN2C(=S)N([C@@H](CC(C)C)CN3CCC[C@@H]3CN3C(=S)NC[C@@H]3Cc3ccc(O)cc3)C[C@@H]2Cc2ccc(O)cc2)cc1`, the “activity change, negative = cytotoxicity” value was -23.8% (inactive). For `CC(=O)C1=CCC(c2ccccc2)N(S(=O)(=O)c2ccc(C)cc2)C1` (stereo not drawn), the “activity change, negative = cytotoxicity” value was 4.38% (inactive). In the case of `O=C1CCC[C@@H]2C[C@@]3(C[C@@H]4CCN1[C@H]24)Nc1ccccc1NC3=NCc1ccccc1`, the “activity change, negative = cytotoxicity” value is reported as -4.8% (inactive). With `CN(CC(=O)Nc1cccc2c1CCCC2)S(=O)(=O)c1ccc(Cl)cc1` the “activity change, negative = cytotoxicity” value was -1.34% (inactive). In the case of `C=CCn1cc(C(=O)NCc2ccc(Cl)cc2)c(=O)c2cc(S(=O)(=O)N(CC)CC)ccc21`, the Potency is reported as 18.4 µM (active). For `CC(=O)Cn1cnc2c(cnn2-c2ccccc2)c1=O`, the “activity change, negative = cytotoxicity” value was 2.75% (inactive). In the case of `CCCCC[C@H](C)N1C[C@@H](COCc2ccccc2)Oc2cc(N3CCC[C@@H]3CO)ccc2S1(=O)=O`, the “activity change, negative = cytotoxicity” value is reported as 13.8% (inactive). In the case of `Cc1ccc(C(=O)CSc2nc3ccccc3c(=O)n2N)o1`, the Potency is reported as 11.6 µM (active). With `COc1ccnc2c1c(=O)n(Cc1cccc(F)c1)c(=O)n2C` the “activity change, negative = cytotoxicity” value was -0.196% (inactive). In the case of `c1cc(-c2ccc3[nH]ccc3c2)n2ccnc2c1`, the “activity change, negative = cytotoxicity” value is reported as 0% (inactive). With `Cc1cccc(CN2CCN(C3CN(Cc4ccccc4)S(=O)(=O)C3)CC2)c1` (stereo not drawn) the “activity change, negative = cytotoxicity” value was 1.24% (inactive). With `CC1CC(C)CN(c2oc(-c3ccc(OCc4ccc(Cl)cc4)cc3)nc2C#N)C1` (stereo not drawn) the “activity change, negative = cytotoxicity” value was 0% (inactive). For `CC(C)c1ccc(S(=O)(=O)NC2CCCC2)cc1`, the “activity change, negative = cytotoxicity” value was -29.7% (inactive). For `CCCCNC(=O)CSc1nc2ccc(NC(=O)CSc3nnc(N)s3)cc2s1`, the “activity change, negative = cytotoxicity” value was 6.17% (inactive). For `Cc1ccc(NC(=O)Cn2nnc(C(=O)NCc3ccco3)c2N)c(C)c1`, the “activity change, negative = cytotoxicity” value was 20.9% (inactive). In the case of `COC(=O)C(Cc1c[nH]c2ccccc12)NC(=O)CCNC(=O)c1ccco1` (stereo not drawn), the “activity change, negative = cytotoxicity” value is reported as 27.7% (inactive). With `CCOC(=O)N/N=C/c1cn(Cc2ccccc2Cl)c2ccccc12` the Potency was 5.8 µM (active). In the case of `CCn1c(C(O)c2cc(OC)ccc2OC)nc2ccccc21` (stereo not drawn), the “activity change, negative = cytotoxicity” value is reported as 0% (inactive). With `O=C(COc1ccc2oc3c(c2c1)CCCC3)Nc1ccccn1` the “activity change, negative = cytotoxicity” value was -4.62% (inactive). With `CCOC(=O)c1c(NC(=O)CSc2nccc(=O)[nH]2)sc(C)c1C` the “activity change, negative = cytotoxicity” value was -16.2% (inactive). With `CCOC(=O)c1sc(NC(=O)C(CC)Sc2nccn2C)nc1C` (stereo not drawn) the “activity change, negative = cytotoxicity” value was -18.2% (inactive). With `CSc1nc(-c2ccccc2)nc(C(Cl)Cl)n1` the Potency was 11.6 µM (active). In the case of `Cn1c(-c2ccc(F)cc2)cnc1SCC(=O)NCc1ccco1`, the “activity change, negative = cytotoxicity” value is reported as -15.2% (inactive). With `CNC(=S)NNC(=O)c1ccc(N(C)C)cc1` the Potency was 11.6 µM (active). With `CCOC(=O)c1c(NC(=O)c2cc(-c3ccc(Cl)cc3)on2)sc2c1CCCC2` the “activity change, negative = cytotoxicity” value was 6.22% (inactive). With `COc1ccc(Cn2c(C)c(C)c(C#N)c2NC(=O)Nc2ccc(F)cc2)cc1` the “activity change, negative = cytotoxicity” value was 18% (inactive). In the case of `O=C(c1ccc(S(=O)(=O)N2CCCC2)cc1)N1CCN(c2ccccc2F)CC1`, the “activity change, negative = cytotoxicity” value is reported as -7.58% (inactive). For `COc1ccc(/C=C/C(=O)Nc2ccc3c(c2)OCCO3)cc1OC`, the Potency was 20.6 µM (active). For `COc1ccc(CCNC(=O)COC(=O)Cc2ccccc2F)cc1`, the “activity change, negative = cytotoxicity” value was 0% (inactive). With `O=C1Nc2ccccc2NC(c2ccc3c(c2)OCO3)=C1N(Cc1ccc(F)cc1)C(=O)c1ccco1` the “activity change, negative = cytotoxicity” value was 0% (inactive). For `O=C1c2ccccc2C(c2nc3ccccc3[nH]2)N1c1ccccc1` (stereo not drawn), the “activity change, negative = cytotoxicity” value was 15.6% (inactive). For `COc1ccc(C(=O)ON=C2c3ccccc3-c3ccccc32)cc1OC`, the “activity change, negative = cytotoxicity” value was -13.7% (inactive). In the case of `CCn1ncc(C2=NOC(C(=O)Nc3ccccc3C(=O)OC)C2)c1C` (stereo not drawn), the Potency is reported as 18.4 µM (active). In the case of `CC(C)c1ccc(NC(=O)c2cc(S(=O)(=O)N3CCc4ccccc4C3)ccc2F)cc1`, the “activity change, negative = cytotoxicity” value is reported as -14.2% (inactive). For `CSCCC(NC(N)=O)C(=O)N(C)CC(=O)Nc1ccc(C)cc1` (stereo not drawn), the “activity change, negative = cytotoxicity” value was 1.58% (inactive). For `CCOC(=O)c1cn(Cc2cccc(C)c2)nn1`, the “activity change, negative = cytotoxicity” value was 10.5% (inactive). With `CC(=O)N1CCCc2cc(S(=O)(=O)N3CCCC(C(=O)N4CCN(c5cccc(Cl)c5)CC4)C3)ccc21` (stereo not drawn) the Potency was 16.4 µM (active). In the case of `COC(=O)c1ccccc1SC1CC(=O)N(c2cccc(C)c2)C1=O` (stereo not drawn), the “activity change, negative = cytotoxicity” value is reported as -2.53% (inactive). In the case of `Cc1ccc(NC(=O)Nc2cccnc2)cc1`, the “activity change, negative = cytotoxicity” value is reported as -4.27% (inactive). For `Cc1ccc(-c2nnc3ccc(SCC(N)=O)nn23)cc1`, the “activity change, negative = cytotoxicity” value was -16.7% (inactive). With `CCc1nc2c(OCCOc3ccccc3)cccn2c1N(C)C(=O)c1ccccc1F` the “activity change, negative = cytotoxicity” value was -2.19% (inactive). With `Cc1cc2c(cc1C)N1C(=O)c3cc4ccccc4cc3NC(=O)C1C(=O)N2` (stereo not drawn) the “activity change, negative = cytotoxicity” value was 18.4% (inactive). For `CC(=O)Nc1ccc(NC(=O)c2cc3sccc3n2Cc2ccc(F)cc2)cc1`, the “activity change, negative = cytotoxicity” value was 0% (inactive). For `COc1ccccc1CC(=O)Nc1ccc([N+](=O)[O-])cc1OC`, the Potency was 16.4 µM (active). With `O=C(c1ccc(S(=O)(=O)N2CCOCC2)cc1)N1CCN(c2ccccc2)CC1` the Potency was 16.4 µM (active). In the case of `O=[N+]([O-])c1ccc(C(S(=O)(=O)Cc2ccccc2)S(=O)(=O)Cc2ccccc2)cc1`, the “activity change, negative = cytotoxicity” value is reported as -7.5% (inactive). With `Cc1ccc(NC(=S)NC(=O)/C=C/c2ccc(Cl)cc2)cc1` the “activity change, negative = cytotoxicity” value was 4.47% (inactive). In the case of `C[C@H](CO)N1C[C@H](C)[C@@H](CN(C)S(=O)(=O)c2ccc(F)cc2)OCc2cnnn2CCCC1=O`, the “activity change, negative = cytotoxicity” value is reported as 11.7% (inactive). In the case of `COC(=O)c1sc2ncccc2c1-n1c(C)ccc1C`, the “activity change, negative = cytotoxicity” value is reported as 6.85% (inactive). In the case of `Cc1ccc(S(=O)(=O)CCC(=O)OCC(=O)N(C)C2CCS(=O)(=O)C2)cc1` (stereo not drawn), the “activity change, negative = cytotoxicity” value is reported as -3.87% (inactive). With `CC1(C)CN(CCc2ccccc2)C(=O)[C@H]1CC(=O)Nc1ccc(Br)cc1` the “activity change, negative = cytotoxicity” value was -1.58% (inactive). For `Cc1cc(C(=O)NNC(=S)NC(C)c2ccccc2)cs1` (stereo not drawn), the Potency was 14.6 µM (active). In the case of `O=C(c1ccc(S(=O)(=O)NCc2ccco2)cc1)N1CCN(c2ccccc2)CC1`, the “activity change, negative = cytotoxicity” value is reported as -12.4% (inactive). For `Cc1cccc2cc(CN(Cc3cccs3)C(=S)NCc3ccco3)c(=O)[nH]c12`, the Potency was 3.66 µM (active). For `COc1cccc(NC(=O)CSc2nnc(-c3cccnc3)o2)c1`, the “activity change, negative = cytotoxicity” value was -1.74% (inactive). With `O=C(Nc1cc(S(=O)(=O)N2CCCCC2)ccc1Cl)C1COc2ccccc2O1` (stereo not drawn) the Potency was 14.6 µM (active). In the case of `Cc1cccc(NC(=O)Cn2c(=O)n(Cc3ccccc3)c(=O)c3c(C)c(C)sc32)c1`, the Potency is reported as 5.17 µM (active). In the case of `O=C1NC(O)CCN1C1CC(O)C(CO)O1` (stereo not drawn), the “activity change, negative = cytotoxicity” value is reported as 3.08% (inactive). In the case of `Cc1sc2ncnc(SCC(=O)NC3CCS(=O)(=O)C3)c2c1C` (stereo not drawn), the “activity change, negative = cytotoxicity” value is reported as -1.3% (inactive). In the case of `CCCCNC(=O)c1ccccc1NC(=O)C1=C(C)OCCS1`, the “activity change, negative = cytotoxicity” value is reported as -18.7% (inactive). In the case of `COc1ccc(-c2c(C)c3ccc(O)c(CN4CCN(C)CC4)c3oc2=O)cc1OC`, the “activity change, negative = cytotoxicity” value is reported as 1.72% (inactive).
